# Laboratory results reported in PMC7819943, “Rice protein-binding microarrays: a tool to detect cis-acting elements near promoter regions in rice”.
# The full ranking holds about 68,000 sequences; the median of “fluorescence intensity (a.u.)” is about 9,100, and the highest 2% start at about 16,000. The entries come from a sample that favours the highest values as a whole.
# Target: OsWRKY34 (Oryza sativa, UniProt Q0JBA9 1-250)
# Experiment: protein-binding microarray (RPBM); PBS, 2% BSA, 51.3 ng/ul salmon testes DNA, 50 uM zinc acetate, 200 nM TF, 25 C, 1 h; high values mean tight binding
# Settings: protein: recombinant; tags: N-terminal polyhistidine and DsRed monomer fusion (pET32a); label: CyDye5-dUTP incorporated in the synthesized complementary strand; 3' TTTTT single-stranded linker to array surface; dsDNA, one strand shown
# Procedure, shortened: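 The binding signal is fluorescence intensity per array feature (arbitrary units). Readings came from an Axon 4000B scanner after a washed, 2% BSA-blocked, double-stranded custom Agilent array had been incubated for 1 h at 25 °C with 200 nM protein and 50 µM zinc acetate. The protein was a Ni–NTA-purified transcription factor fused N-terminally to polyhistidine and DsRed, expressed in E. coli BL21-CodonPlus.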
# Sequence of OsWRKY34 (Q0JBA9 entry or part of it): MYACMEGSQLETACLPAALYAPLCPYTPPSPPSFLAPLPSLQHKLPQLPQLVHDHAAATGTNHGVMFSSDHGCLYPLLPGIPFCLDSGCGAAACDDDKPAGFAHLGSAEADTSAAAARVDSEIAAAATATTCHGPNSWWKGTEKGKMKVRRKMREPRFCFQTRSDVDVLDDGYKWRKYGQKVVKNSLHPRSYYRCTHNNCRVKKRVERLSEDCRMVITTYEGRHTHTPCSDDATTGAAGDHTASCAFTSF
row,Sequence,binding signal
1,CTCCTCTAACGTACCATAGAGGGACATACGTTTCTGATGTCGGAGTCACCTAGTGCAG,8720 fluorescence intensity (a.u.)
2,AAAGATCGCTTTTTCCGTGGTAGGCTTCTCCATTTTATTTCGGAGTCACCTAGTGCAG,10700 fluorescence intensity (a.u.)
3,TTTATACATGGTTTGTGTTTTTCTCACTTTGGGTTGGGGACGGAGTCACCTAGTGCAG,18000 fluorescence intensity (a.u.)
4,GTTTGATTTGGTGAGGCGGGCGGTGTGCGCGTGGTGGTCTCGGAGTCACCTAGTGCAG,8680 fluorescence intensity (a.u.)
5,ACCGGCCCAGAACAGTTGGGCAGCCCACGAAGTCACCAACCGGAGTCACCTAGTGCAG,8540 fluorescence intensity (a.u.)
6,CAGTGCGTATTTGCAATATATATATATAGGAAAGTTTCTTCGGAGTCACCTAGTGCAG,9390 fluorescence intensity (a.u.)
7,GTCAAATTTCTGTGCTCCATAAGATCTCTTCTCTTTTTTTCGGAGTCACCTAGTGCAG,16700 fluorescence intensity (a.u.)
8,GCGCTACTTCGCTCGACCACCCGCCCGCCTTCCACTGCCACGGAGTCACCTAGTGCAG,8550 fluorescence intensity (a.u.)
9,GTTTTAATAATGTGTTTGTTTTGGGTTAAAAACCATACTACGGAGTCACCTAGTGCAG,8340 fluorescence intensity (a.u.)
10,GCATGTGTTCGTTATGTGTGGTTGGAGATTTTCTCCCACACGGAGTCACCTAGTGCAG,8470 fluorescence intensity (a.u.)
11,GGCGCCGGGGTGGGGTGGTGCTGGAGCCACCGGAGGAGCGCGGAGTCACCTAGTGCAG,9730 fluorescence intensity (a.u.)
12,TTGTGTAGGTTTTGTTTCTTTCTTCTTTTTTCGAAAAGAGCGGAGTCACCTAGTGCAG,8940 fluorescence intensity (a.u.)
13,CCACTTTTGCAGATTGCAGGGCGCGCAGTACTGCCGACAGCGGAGTCACCTAGTGCAG,18900 fluorescence intensity (a.u.)
14,CGACAGTTTCCTTTTTCGCGACCACTTCCGATCTCCTAAACGGAGTCACCTAGTGCAG,17000 fluorescence intensity (a.u.)
15,AAATTTGTTATTTTTGTTTCGAATTATATAATTCGAATTTCGGAGTCACCTAGTGCAG,9450 fluorescence intensity (a.u.)
16,CCTGATCGGATTTGGTTGGCTGGTGCTCTAGATGATGTACCGGAGTCACCTAGTGCAG,8170 fluorescence intensity (a.u.)
17,AACAGGAGGAGGAGGAGGAGGAGGAGGAGGAGAGGTGGGGCGGAGTCACCTAGTGCAG,9280 fluorescence intensity (a.u.)
18,ACGCACCAACCGTCCCTCTTTCGCTCACACTCTTCCTTCCCGGAGTCACCTAGTGCAG,9700 fluorescence intensity (a.u.)
19,TCTCCTCTCTCTCTCTTCTTCCCGGGGAGGCGGGGAGCGGCGGAGTCACCTAGTGCAG,11700 fluorescence intensity (a.u.)
20,TGTTCTTTTTTTTTACACGCGTTTTTTTTACATTGTCGTTCGGAGTCACCTAGTGCAG,18400 fluorescence intensity (a.u.)
21,GCGCCGTCCCTTCGGGCCCACAAGCCGTCCACCCACTTCCCGGAGTCACCTAGTGCAG,11300 fluorescence intensity (a.u.)
22,CGCGGGGAGGGAGGGAGGGAAGGAGAGGAGGAAGAGGATGCGGAGTCACCTAGTGCAG,9410 fluorescence intensity (a.u.)
23,TTGCAACGGATTTTACTGGGCTTATGGGCTTCTTTTATTGCGGAGTCACCTAGTGCAG,9700 fluorescence intensity (a.u.)
24,TTCTAAATTTGAAACGGTTTTATGACTTCTTTTCAGCGTTCGGAGTCACCTAGTGCAG,8520 fluorescence intensity (a.u.)
25,GTGGCGCGAGGGGAGGGAAGGGTAGGGCGGCGCGGCGGCGCGGAGTCACCTAGTGCAG,9730 fluorescence intensity (a.u.)
26,TTTGTTTGGTAAAATTTTTGGTGGGGATTGGAGTTGGAAACGGAGTCACCTAGTGCAG,9440 fluorescence intensity (a.u.)
27,ATGGAATCGATCACCTGCAATGCAACACCGTGCCATAATCCGGAGTCACCTAGTGCAG,8520 fluorescence intensity (a.u.)

row,Sequence,binding signal
1,CGGGTGGGGATGGGCTGGATCTGGATTGATTGGGAGTGTTCGGAGTCACCTAGTGCAG,15200 fluorescence intensity (a.u.)
2,ATAAGACGAACGGTTAAAAATGTGCCAAAAAGTCAACGGCCGGAGTCACCTAGTGCAG,9640 fluorescence intensity (a.u.)
3,GTCCGCTGCTTTTCTCCCTTGTCGGTTATTTTACCTCTTCCGGAGTCACCTAGTGCAG,18900 fluorescence intensity (a.u.)
4,TTTGTGGGGCTCTCTCTTTGATGCTTTCTTCTCTTTAGCTCGGAGTCACCTAGTGCAG,10000 fluorescence intensity (a.u.)
5,CTCGCGCGCCCCGCCCGTTTCGCCTCGGCCGCCTCCTCCACGGAGTCACCTAGTGCAG,8480 fluorescence intensity (a.u.)
6,GTAAATTATGTATGACGCGGTTGACTTTTTATTAACGTTTCGGAGTCACCTAGTGCAG,16800 fluorescence intensity (a.u.)
7,ACTCCCTCCGTTTCAAAATGTTTGACACCGTTGACTTTTTCGGAGTCACCTAGTGCAG,18500 fluorescence intensity (a.u.)
8,TTATCTAGATTCGTATTACTAGGATGTGTCTCGTTCAACCCGGAGTCACCTAGTGCAG,8780 fluorescence intensity (a.u.)
9,TGTTTGACATCGTTGACTTTTTAACACATGTTTCACTGTTCGGAGTCACCTAGTGCAG,36000 fluorescence intensity (a.u.)
10,TTGGGGAGGATTTTTTCTTTTCATTTCATAATTAATTTCCCGGAGTCACCTAGTGCAG,11400 fluorescence intensity (a.u.)
11,CGACGTACCGTAGCCGATTTCTGTTGCTATTATCATGTTCCGGAGTCACCTAGTGCAG,9450 fluorescence intensity (a.u.)
12,CTTGCACGCGACGGCCTGGCATTTGTGTACGGCACCGCCCCGGAGTCACCTAGTGCAG,8030 fluorescence intensity (a.u.)
13,TGACGCCGTTGACTTTTTCTCACATGTTTGACTATTCGTCCGGAGTCACCTAGTGCAG,49100 fluorescence intensity (a.u.)
14,GCACTTATCGTTTATTTTCTTATAATTTATTTTATCATTGCGGAGTCACCTAGTGCAG,8830 fluorescence intensity (a.u.)
15,GCACAGTGGGAGGCCCGCGTTCTTTTTTTTTCGCCGGTTTCGGAGTCACCTAGTGCAG,10000 fluorescence intensity (a.u.)
16,TAATAGATGACGCCGTTGACTTTTTCTCACATGTTTGACCCGGAGTCACCTAGTGCAG,33000 fluorescence intensity (a.u.)
17,GTCCTTTACACTGATCCTGCACATCGCTCACTGTTTTCTTCGGAGTCACCTAGTGCAG,16800 fluorescence intensity (a.u.)
18,GGTTTCAAGAAAAGGAAAAGAAAAACTAAACGTAGTATAACGGAGTCACCTAGTGCAG,11300 fluorescence intensity (a.u.)
19,GGACTCCTGATTTCTACTCTATTCCTATTCCACTAGCTTACGGAGTCACCTAGTGCAG,14400 fluorescence intensity (a.u.)
20,TGACTTTTTCTCACATGTTTGACCATTCGTCTTATTAAAACGGAGTCACCTAGTGCAG,12500 fluorescence intensity (a.u.)
21,GCGTTGTGGGTGTCTTGTGTTGTACTGCGTAATTCTTAAACGGAGTCACCTAGTGCAG,15000 fluorescence intensity (a.u.)
22,TCTGGGTATCCTCTGTTATGTCATCTTCACCTCCATTTGGCGGAGTCACCTAGTGCAG,8690 fluorescence intensity (a.u.)
23,CTGCGGCCCGGCGGGAGTGGGAGGGGCGGCGGGCCGGACCCGGAGTCACCTAGTGCAG,9720 fluorescence intensity (a.u.)
24,TTTCCCACGTTTTGTCATTTTTTCAGCTATATATTAATTTCGGAGTCACCTAGTGCAG,12000 fluorescence intensity (a.u.)
25,CGGGGAGTCGTTGCTGTTCTTGTTCTTGGTCGAGGTTGAGCGGAGTCACCTAGTGCAG,14500 fluorescence intensity (a.u.)
26,AGGAGGTGTAGTAGGGTAGTGTAGGAGGTGTAGTGGAGTACGGAGTCACCTAGTGCAG,8450 fluorescence intensity (a.u.)
27,CTTCTGCTCTCTAGCTAGCCTTCTTCCTATTGGAAGCTTCCGGAGTCACCTAGTGCAG,9230 fluorescence intensity (a.u.)
